In PubChem BioAssay (NCATS) one finds Z-AUC data, which are given here for 40 compounds.

Starred links: 1 amine or outer side, 2 acyl side, 3 side chain; linkers in the order of their positions; H or OH if unused. Positions of bridges follow the written chain, without caps; N, C: chain ends. Non-standard residues stand in square brackets, D forms with d. Residues, ends and D or L forms follow the SMILES beside them. Chains are numbered I, II in the order given. *: point of attachment. Actinocin(9to1) = Cc1c2oc3c(C)ccc(C(=O)[*:1])c3nc-2c(C(=O)[*:2])c(N)c1=O; NMeV = CN[CH](C(=O)O)C(C)C; Cbz = O=C(OCc1ccccc1)*; Sar = CNCC(=O)O

A short description of the first experiment: qHTS drug screen for cell cycle checkpoint inhibitors in PARPi-resistant BRCA-mutant ovarian cancer cell lines. (AID 1963452). The settings on record: PEO1/OlaR viability, CellTiter-Glo luminescence, 96 h; measured here: PEO1 parental Z-AUC; stronger effect = lower value. The procedure, abridged:
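PEO1, PEO4 and PEO1/OlaR ovarian cancer cells, 600 per well, exposed 96 h at 37C to a dilution series. Viability read by CellTiter-Glo luminescence, normalized to DMSO and empty wells; activity summarized as Z-AUC.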
On the technique in general: In qHTS, concentration-response curves come from the screen itself.
For `CCNC(=O)c1cc2c(-c3cc(OCCN4CCCC4)c(Cl)cc3Cl)nc(N)nc2s1`, the Z-AUC was -0.714.

On to `COc1cc(C)c(Sc2cnc(NC(=O)c3ccc(CNC(C)C(C)(C)C)cc3)s2)cc1C(=O)N1CCN(C(C)=O)CC1` (stereo not drawn), for which the Z-AUC was -0.233.

Take `COc1cc(O)c2c(c1)C1OC1C[C@H](O)[C@H](O)C(=O)C=CC[C@H](C)OC2=O` (stereo partly drawn): the Z-AUC is -0.101.

Regarding `O=S(=O)(O)CCSSCCS(=O)(=O)O`, the Z-AUC stood at 0.123.

With `CCCc1nc(C(C)(C)O)c(C(=O)O)n1Cc1ccc(-c2ccccc2-c2nn[nH]n2)cc1`, the Z-AUC came out at 0.788.

`C[C@H]1[C@@H](OC(=O)CCC(=O)O)O[C@@H]2O[C@@]3(C)CC[C@@H]4[C@H](C)CC[C@@H]1[C@@]24OO3`: the Z-AUC is -0.815.

Regarding `CN1C(C(=O)Nc2ccccn2)=C(O)c2sc(Cl)cc2S1(=O)=O`, the Z-AUC came out at 0.551.

Turning to `CCCCCCCN(CC)CCCC(O)c1ccc(NS(C)(=O)=O)cc1` (stereo not drawn), the Z-AUC came out at 0.764.

Take `C=Cc1c(C)c2cc3nc(cc4[nH]c(cc5nc(cc1[nH]2)C(C)=C5CCC(=O)O)c(CCC(=O)OC)c4C)[C@@]1(C)C3=CC=C(C(=O)OC)[C@H]1C(=O)OC`: the Z-AUC is 1.25.

With `c1ccc(CNc2nc(NCc3ccccc3)c3ccccc3n2)cc1`, the Z-AUC is -0.502.

`Oc1cc2c(cc1O)C1c3ccc(O)c(O)c3OCC1(O)C2` (stereo not drawn): the Z-AUC worked out at 1.33.

Turning to `CC(C)c1cc(C(C)C)c(CC(=O)NS(=O)(=O)Oc2c(C(C)C)cccc2C(C)C)c(C(C)C)c1`, the Z-AUC stood at 0.546.

`CC(C)[C@H](CO)Nc1nc(Nc2cccc(Cl)c2)c2ncn(C(C)C)c2n1`: the Z-AUC was determined as 0.0457.

Staying with this experiment, now noted: PEO1/OlaR viability, CellTiter-Glo luminescence, 96 h; measured here: PEO4 Z-AUC; stronger effect = lower value.
Turning to `O=C(CCCCCCC(=O)Nc1cccnc1)NO`, the Z-AUC was 0.136.

Regarding `CC(N[C@H]1CCCC[C@H]1NC(=O)c1ccc(Cl)cc1)c1cccc2ccccc12` (stereo partly drawn), the Z-AUC amounted to 0.472.

As for `Oc1ccc(-c2ccc(-c3cc(Nc4cccc(CNC5CC5)c4)n[nH]3)cc2)c(O)c1`, the Z-AUC was 0.0871.

Regarding `CC(C)C[C@@H](C=O)NC(=O)[C@H](CC(C)C)NC(=O)[C@H](CC(C)C)NC(=O)OCc1ccccc1` (Cbz-Leu-Leu-Leu-aldehyde), the Z-AUC was -0.457.

As for `Oc1ccc([C@@H]2Oc3ccc(O)cc3[C@@H]3CCC[C@@H]32)cc1`, the Z-AUC is -0.0299.

For the compound `Nc1nc(=O)n([C@H]2C[C@H](O)[C@@H](CO)O2)cc1F`, the Z-AUC is -0.999.

In the case of `Cc1c2oc3c(C)ccc(C(=O)NC4C(=O)NC(C(C)C)C(=O)N5CCCC5C(=O)N(C)CC(=O)N(C)C(C(C)C)C(=O)OC4C)c3nc-2c(C(=O)NC2C(=O)NC(C(C)C)C(=O)N3CCCC3C(=O)N(C)CC(=O)N(C)C(C(C)C)C(=O)OC2C)c(N)c1=O` (stereo not drawn) (I: TVP[Sar][NMeV] / II: TVP[Sar][NMeV]; ester I:1-I:C, II:1-II:C; linker I:N-II:N via Actinocin(9to1); configuration not given here), the Z-AUC is -0.27.

Take `C#Cc1cccc(Nc2ncnc3cc(OCCOC)c(OCCO)cc23)c1`: the Z-AUC was determined as 0.173.

Consider `CC(C)Oc1ccc(C(=O)N[C@H](CNC(=O)CN(C)C)Cc2ccc(-c3cn4cccc([C@H](C)O)c4n3)cc2)cc1Cl`, for which the Z-AUC is -1.18.

For `CCCCCCCCc1ccc(CCC(N)(CO)CO)cc1`, the Z-AUC turned out to be 0.091.

Regarding `O=C(O)CCCCCC(=O)NN=C1CCCC1`, the Z-AUC stood at 1.15.

For the compound `Cc1cnc(NC(=O)Nc2cc(Br)c(C)cc2OC[C@@H]2CNCCO2)cn1`, the Z-AUC is -0.00574.

For `NC1=N[C@H]2[C@H](CS[C@H]2CCCCC(=O)O)N1`, the Z-AUC came out at 0.00068.

For `O=c1ccn([C@@H]2O[C@H](CO)[C@H](O)[C@@H]2F)c(=O)[nH]1`, the Z-AUC came to 0.262.

As to `CN(C)CCN1C(=O)c2cccc3cc(N)cc(c23)C1=O`, the Z-AUC is -0.88.

Regarding `c1cc(CN2CCCNCCNCCCNCC2)ccc1CN1CCCNCCNCCCNCC1`, the Z-AUC was 1.11.

As to `CN(C)c1ccc(C(=O)NCCCCCCC(=O)NO)cc1`, the Z-AUC is -0.674.

As to `NC(=NCCCCCCN=C(N)N=C(N)Nc1ccc(Cl)cc1)N=C(N)Nc1ccc(Cl)cc1`, the Z-AUC is -0.00855.

Regarding `COc1cc(CCc2cc(NC(=O)c3ccc(N4C[C@@H](C)N[C@@H](C)C4)cc3)n[nH]2)cc(OC)c1`, the Z-AUC was -0.842.

With `CC(C)c1cnn2c(NCc3ccccc3)cc(NCCCCCCN)nc12`, the Z-AUC came out at 1.15.

`CC(C)NC[C@@H](C(=O)N1CCN(c2ncnc3c2[C@H](C)C[C@H]3O)CC1)c1ccc(Cl)cc1`: the Z-AUC was 1.13.

In the case of `NC(=O)N1CCC(CC(=O)N2CCC([C@H]3c4ncc(Br)cc4CCc4cc(Cl)cc(Br)c43)CC2)CC1`, the Z-AUC is -0.991.

As to `Nc1nc(N)c2nc(-c3cccc(O)c3)c(-c3cccc(O)c3)nc2n1`, the Z-AUC amounted to 0.781.

With `CCc1c(O)cc(O)c(C(=O)c2ccc(OCCN3CCOCC3)c(OC)c2)c1CC(=O)N(CCOC)CCOC`, the Z-AUC turned out to be 0.145.

With `CC(=O)SCC(Cc1ccccc1)C(=O)NCC(=O)OCc1ccccc1` (stereo not drawn), the Z-AUC is 0.777.

For `COc1cccc2c1C(=O)c1c(O)c3c(c(O)c1C2=O)C[C@@](O)(C(=O)CO)C[C@@H]3O[C@H]1C[C@H](N)[C@@H](O)[C@H](C)O1`, the Z-AUC is -1.69.

As to `Nc1ccn(C2CO[C@H](CO)O2)c(=O)n1` (stereo partly drawn), the Z-AUC amounted to 0.884.

For the compound `CCNC(=O)c1cc2c(-c3cc(OCCN4CCCC4)c(Cl)cc3Cl)nc(N)nc2s1`, the Z-AUC was -0.886.

`COc1cc(C)c(Sc2cnc(NC(=O)c3ccc(CNC(C)C(C)(C)C)cc3)s2)cc1C(=O)N1CCN(C(C)=O)CC1` (stereo not drawn): the Z-AUC was -0.809.

Regarding `COc1cc(O)c2c(c1)C1OC1C[C@H](O)[C@H](O)C(=O)C=CC[C@H](C)OC2=O` (stereo partly drawn), the Z-AUC was -0.574.

Turning to `O=S(=O)(O)CCSSCCS(=O)(=O)O`, the Z-AUC came out at 0.876.

Take `CCCc1nc(C(C)(C)O)c(C(=O)O)n1Cc1ccc(-c2ccccc2-c2nn[nH]n2)cc1`: the Z-AUC came out at 1.03.

Turning to `C[C@H]1[C@@H](OC(=O)CCC(=O)O)O[C@@H]2O[C@@]3(C)CC[C@@H]4[C@H](C)CC[C@@H]1[C@@]24OO3`, the Z-AUC is -0.572.

Regarding `CN1C(C(=O)Nc2ccccn2)=C(O)c2sc(Cl)cc2S1(=O)=O`, the Z-AUC came out at 0.669.

Regarding `CCCCCCCN(CC)CCCC(O)c1ccc(NS(C)(=O)=O)cc1` (stereo not drawn), the Z-AUC was 1.03.

As for `C=Cc1c(C)c2cc3nc(cc4[nH]c(cc5nc(cc1[nH]2)C(C)=C5CCC(=O)O)c(CCC(=O)OC)c4C)[C@@]1(C)C3=CC=C(C(=O)OC)[C@H]1C(=O)OC`, the Z-AUC worked out at 1.36.

Turning to `c1ccc(CNc2nc(NCc3ccccc3)c3ccccc3n2)cc1`, the Z-AUC was -0.739.

Turning to `Oc1cc2c(cc1O)C1c3ccc(O)c(O)c3OCC1(O)C2` (stereo not drawn), the Z-AUC came out at 1.39.

`CC(C)c1cc(C(C)C)c(CC(=O)NS(=O)(=O)Oc2c(C(C)C)cccc2C(C)C)c(C(C)C)c1`: the Z-AUC is 1.13.

For `CC(C)[C@H](CO)Nc1nc(Nc2cccc(Cl)c2)c2ncn(C(C)C)c2n1`, the Z-AUC turned out to be 0.284.
